Results from PubChem BioAssay AID1259313 (Sanford-Burnham Center for Chemical Genomics, 2017).
In all, about 340,000 compounds went through this assay and about 8,500 (2.5%) were called active. Shown is part of a subset that was picked to be rich in actives. A number with no mark means an inactive call.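 How the source made its calls: active means melting temperature shift of at least 10% of the positive control shift, at one fixed dose; inactive means the rest.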

What follows are molecules tested on Glutamate receptor ionotropic, NMDA 3A (GRIN3A) ligand-binding domain (assay: binders of NR3A ligand-binding domain, primary screen, biophysical, differential scanning fluorimetry, uHTS (AID 1259313)). Conditions: NR3A LBD differential scanning fluorimetry, at 25 µM, stronger effect = higher value, 0% = protein alone, 100% = glycine-bound protein.

Row | SMILES | Tm shift relative to glycine control
1 | O=c1c2cc(Br)ccc2nc(-c2cccc(Cl)c2)n1O | -8.87%
2 | CC(=NNC(=S)N1CCCCCC1)c1ccccn1 | 1.26%
3 | CCOC(=O)N1CCN(C(=O)COc2ccc3oc4c(c3c2)CCCC4)CC1 | 1.71%
4 | Cc1ccc(CSCC(=O)N(C)CC(=O)Nc2cccc(F)c2)cc1 | -1.41%
5 | Cc1ccc(N(CC(=O)Nc2cc(C)cc(C)c2)S(=O)(=O)c2cccc3nonc23)cc1 | -1.49%
6 | COc1cc(/C=C/C(=O)OCC(=O)NCCCc2ccccc2)ccc1O | -3.57%
7 | C=CCn1c(C)cc(C2=NNC(=NCC)SC2)c1C | -0.92%
8 | COC(=O)[C@]1(Cc2ccccc2)N[C@H](CN(C)S(=O)(=O)c2ccc(F)cc2)[C@@H]2C(=O)N(Cc3ccccc3)C(=O)[C@@H]21 | 0.82%
9 | COCC(=O)Nc1nnc(COc2ccccc2)s1 | 2.29%
10 | C/C(CC(=O)NC(C)(C)C)=N\NC(=O)c1ccco1 | -2.4%
11 | COc1cccc(NC(=O)CSc2nnc(-c3cccnc3)o2)c1 | -0.43%
12 | COc1ccc(C(=O)COC(=O)COc2ccc(C)c(C)c2)cc1 | 12% (active)
13 | CC(=O)NCc1ccc(-c2csc(NC(=O)CCCc3nc4ccccc4c(=O)[nH]3)n2)cc1 | -1.27%
14 | O=C(CNC(=O)c1ccco1)NNC(=O)c1ccc(Br)cc1 | 0.51%
15 | Cc1ccc(N2C(=O)C(CC(=O)Nc3cccc(F)c3)N(CCc3ccncc3)C2=O)cc1 (configuration not stated) | 0.4%
16 | O=C(NCCc1c[nH]c2ccccc12)c1cccc(Br)c1 | 31.4% (active)
17 | Nc1ccc(Cl)c(S(=O)(=O)Nc2ccccc2Cl)c1 | -2.25%
18 | Oc1cccc2ccc(/C=C/c3ccc(Br)s3)nc12 | 27.9% (active)
19 | O=C(CCC(=O)N/N=C/c1ccc(Br)o1)N/N=C/c1ccc(Br)o1 | -0.2%

Row | SMILES | Tm shift relative to glycine control
20 | Cc1cc(Cl)ccc1OCCCC(=O)NCc1ccccn1 | -3.24%
21 | CN(C)c1ccc(NC(=S)N(CCc2ccccc2)C2CC(=O)N(c3c(Cl)cccc3Cl)C2=O)cc1 (configuration not stated) | -2.73%
22 | CCOc1ccc(S(=O)(=O)N/N=C(\C)c2ccc(Cl)c(Cl)c2Cl)cc1 | 16.2% (active)
23 | COC(=O)c1nc(NC(=O)c2ccccc2)n[nH]1 | -2.48%
24 | Cc1nc2ccccc2nc1N/N=C/c1ccc(O)cc1O | 34.3% (active)
25 | CC[C@]12c3[nH]c4ccc(OC)cc4c3CCN1C(=O)C(CC(=O)NCCN1CCOCC1)C[C@@H]2C(=O)N1CCN(C(=O)C2CC2)CC1 (some centres not stated) | -2.01%
26 | CC1CCCCC1NC(=O)C1CCCN1S(=O)(=O)c1cccc2nsnc12 (configuration not stated) | -1.29%
27 | COc1cc(CO)ccc1OCC(=O)Nc1cccc2ccccc12 | 1.02%
28 | O=C(NNC(=O)c1ccco1)Nc1ccccc1 | 1.84%
29 | O=c1c(-c2ccc3c(c2)OCCO3)c(C(F)(F)F)oc2cc(O)cc(O)c12 | 6.01%
30 | Cc1cccc(C(=O)NCC(=O)OCC(=O)N(C)CC(=O)Nc2ccccc2Cl)c1 | -0.85%
31 | O=C(Cc1cccc2ccccc12)NNC(=O)Nc1ccc(Cl)cc1 | 29.1% (active)
32 | COc1cc(OC)c(C(=O)NNC(=O)c2ccc(NS(=O)(=O)c3cccs3)cc2)cc1OC | 0.08%
33 | Cc1cc2c(=O)n(C)c(SCC(=O)c3cc4ccccc4o3)nc2s1 | -0.65%
34 | O=C(c1cccc(Br)c1)N1CCN(C2=NS(=O)(=O)c3ccccc32)CC1 | -0.26%
35 | C[C@@H](C(=O)N1CCNCC1)n1cc(CCC(=O)O)nn1 | 1.39%
36 | CCCC(=O)Nc1nc2ccc(NC(=O)c3c(F)c(F)c(OC)c(F)c3F)cc2s1 | 17.1% (active)
37 | Cc1ccc(C)c(NC(=O)c2cc(-c3cc(C)cc(C)c3O)n[nH]2)c1 | 0.62%
38 | S=C1NC(c2ccccc2)=NCN1c1ccc(Br)cc1 | -1.51%

Row | SMILES | Tm shift relative to glycine control
39 | CN(C)C(=O)CCC(=O)N1CCCCC1C(=O)Nc1ccc(Oc2ccccc2F)cc1 (configuration not stated) | -0.77%
40 | CCCc1ccc(OCCNC(=O)c2ccccc2Br)cc1 | -0.74%
41 | C/C(Cl)=C\Cn1c(Nc2cccc(C)c2)nc2c1c(=O)n(C)c(=O)n2C | 18.4% (active)
42 | Cc1ccc(CNC(=O)Cn2cnc3c(NCc4ccccc4)ncnc32)o1 | 3%
43 | CC(=O)c1c(C)[nH]c(C(=O)OCC(=O)Nc2c(C)n(C)n(-c3ccccc3)c2=O)c1C | 0.41%
44 | Cc1c(-c2ccccc2)n[nH]c1C(=O)N=Nc1c(O)[nH]c2ccccc12 | 13.9% (active)
45 | COc1ccc(C2=Nn3c(nnc3-c3ccccc3OC)SC2)cc1OC1CCCC1 | -1.54%
46 | O=C(O)CC(Cc1ccccc1)C(=O)Nc1ccc([N+](=O)[O-])cc1 (configuration not stated) | -4.38%
47 | CCC(=C/c1sc2ccc3ccccc3c2[n+]1C)/C=C1\Sc2ccc3ccccc3c2N1C | 3.14%
48 | CN1C(=O)c2cccc3c(N)ccc(c23)C1=O | 11.8% (active)
49 | COc1ccc(N(CC(=O)Nc2ccc(C)cc2C)S(=O)(=O)c2ccccc2[N+](=O)[O-])c(OC)c1 | -2.12%
50 | Cc1cccc(C(=O)Nc2ccc(CC(=O)O)cc2)c1 | -4.02%
51 | C/C(Cc1ccccc1)=N\NC(=O)CNC(=O)c1ccc2c(c1)OCCO2 | 12.5% (active)
52 | COc1ccc(Br)c2c1C(=O)CC2 | 2.15%
53 | Cc1ccc(CNC(=O)[C@@H](NC(=O)Cc2ccccc2)C(C)C)cc1 | -6.13%
54 | COc1ccc(-c2nc(N)ncc2-c2ccc(Cl)cc2)c(O)c1 | -3.97%
55 | COc1ccc(C(=O)NCc2nnc(SCC(=O)NC3=NCCS3)n2C)cc1 | -1.86%
56 | CC1CCN(C(=O)CN(c2ccc(Oc3ccccc3)cc2)S(C)(=O)=O)CC1 | 0.83%
57 | CCN(CC)c1ccc(NC(=O)c2ccc(=O)[nH]c2)cc1S(=O)(=O)Nc1ccc(OC)cc1 | -4.98%
